Records with an inconclusive call do not appear. Where a call stands in place of a potency, no number is given. The source made the active and inactive calls. Calls follow the shape of the dose curve; as a rule, active = well fitted cell-killing curve with a large enough effect in the repeat runs; inconclusive = weak or mixed curves, or effect the other way; inactive = no such curve, though single readings can be large or run the other way.
Potency is read from the fitted curve at half-maximal effect.

This assay can be described thus: qHTS assay for small molecule activators of the heat shock response signaling pathway - cell viability counter screen (AID 743209). Also: nearly all actives have a fitted effect of over 50% in size. To be noted: HSE-bla HeLa viability, CellTiter-Glo luminescence, 5 h; series mostly up to 62.6 µM. From the text:
U.S. Tox21 Program National Center for Advancing Translational Sciences [NCATS] NIH Chemical Genomics Center [NCGC] U.S. Environmental Protection Agency [EPA] National Institutes of Environmental Health Sciences [NIEHS] National Toxicology Program [NTP] U.S. Food and Drug Administration [FDA] Tox21 Assay Overview: Various chemicals, environmental and physiological stress conditions may lead to the activation of heat shock response/ unfolded protein response (HSR/UPR). There are three heat shock transcription factors (HSFs) (HSF-1, -2, and -4) mediating transcriptional regulation of the human HSR. To identify the compounds that activate HSR signaling, HSE-bla HeLa cell line (Invitrogen, Carlsbad, CA, USA) containing a beta-lactamase reporter gene under the control of the heat shock response elements was used to screen Tox21 10K compound library. The cytotoxicity of the Tox21 compound library against the HSE-bla HeLa cell line was tested in parallel by measuring the cell viability using CellTiter-Glo assay (Promega, Madison, WI) in the same wells.
Tox21 Assay Protocol Summary: The CellSensor HSE-bla HeLa cells (Invitrogen, Carlsbad, CA, USA) were dispensed at 1500 cells/6uL/well into 1536-well black wall/clear bottom plates using a Multidrop combi (Thermo Fisher Scientific, Waltham, MA) dispenser. After the assay plates were incubated at 37 C and 5% CO2 overnight, 23 nL of compounds dissolved in DMSO, positive controls or DMSO only was transferred to the assay plate by a Pintool station (Kalypsys, San Diego, CA). The plates were incubated at 37 C for 5 h. After 1 uL of LiveBLAzerTM B/G FRET substrate was added using a Flying Reagent Dispenser (FRD, Beckman Coulter, Indianapolis, IN, USA), the plates were incubated at room temperature for 2.5 h, and fluorescence intensity was measured by an Envision plate reader (PerkinElmer, Shelton, CT). For cell viability readout that measures cytotoxicity, 3 ul/well of CellTiter-Glo reagent was added into the assay plates using a FRD. After 30 min incubation at room temperature, the luminescence intensity in the plates was measured using a ViewLux (PerkinElmer) plate reader.
As for `CC(C)(c1ccccc1)c1ccccc1`, the Potency entry was “inactive”. The result for `CCC1(CO)COCOC1` reads “inactive”; that for `CC(C)=CCC/C(C)=C/CC/C(C)=C/CCC(=O)OC/C=C(\C)CCC=C(C)C`, “inactive”; that for `CCOC(=O)c1ccc(OCCN2C[C@H](O)[C@@H](O)[C@H](O)[C@H]2CO)cc1`, “inactive”. Consider `C(=C\c1ccccc1)/c1ccccc1`, for which the Potency result was “inactive”. For the molecule `Cc1cc(C)c(N)cc1C`, the Potency result was “inactive”.

For `CCCCN1CCCC1C(=O)Nc1c(C)cc(C)cc1C` (stereo not given), the Potency entry was “inactive”. The result for `CC1=Nc2ccc3ccccc3c2C1(C)C` reads “inactive”; that for `CN(C(=O)CN(CCO)CC(=O)N(C)C(C)(C)Cc1ccccc1)C(C)(C)Cc1ccccc1`, “inactive”. Consider `CCOC(=O)/C=C/C(=O)OCC`, for which the Potency result is “inactive”. As for `CN1C(=O)N(c2ccccc2Br)Cc2cnc(Nc3ccc4c(c3)OCC(CO)O4)nc21` (stereo not given), the Potency result is “inactive”. As to `CCCCOc1ccc(OCCCN2CCOCC2)cc1`, the Potency entry was “inactive”.

Take `CC(C)Nc1cccnc1N1CCN(C(=O)c2cc3cc(NS(C)(=O)=O)ccc3[nH]2)CC1`: the Potency entry is “inactive”. `COC(=O)c1nc(Cl)c(Cl)nc1N`: the Potency was 5.31 µM (active). As for `Cc1cc(O)c(C)c(C)c1O`, the Potency result is “inactive”. Next, `NCCNCCO`: “inactive”. Turning to `CC1=C(CC=O)C(C)(C)CCC1`, the Potency result was “inactive”. Turning to `C=C(C)CCCC(C)CCO` (stereo not given), the Potency entry was “inactive”. On to `CCOc1ccccc1O[C@H](c1ccccc1)[C@H]1CNCCO1`, for which the Potency result was “inactive”. For the molecule `O=[N+]([O-])c1ccc(Nc2ccc(Nc3ccccc3)c(S(=O)(=O)O)c2)c([N+](=O)[O-])c1`, the Potency entry was “inactive”.

Consider `O=C=Nc1ccc(Cl)c(Cl)c1`, for which the Potency entry was “inactive”. Regarding `Brc1cc(Br)c(Oc2cc(Br)c(Br)cc2Br)cc1Br`, the Potency result is “inactive”.

Turning to `CCCCCCCCC(CCCCCC)C(=O)O` (stereo not given), the Potency is 17.4 µM (active). The result for `COC(=O)C1=C(C)NC(C)=C(C(=O)O[C@@H]2CCCN(Cc3ccccc3)C2)[C@@H]1c1cccc([N+](=O)[O-])c1` reads “inactive”. With `CC(=O)OCC(=O)NCCCOc1cccc(CN2CCCCC2)c1`, the Potency result was “inactive”.

For `CC1(C)S[C@@H]2[C@H](NC(=O)C(c3ccccc3)S(=O)(=O)O)C(=O)N2[C@H]1C(=O)O` (stereo not given in full), the Potency result was “inactive”. With `CCN(CC)CCNC(=O)COc1ccc(OC)cc1`, the Potency entry was “inactive”.

Turning to `C1COC1`, the Potency entry was “inactive”. Take `CCC1CO1` (stereo not given): the Potency entry was “inactive”. For the molecule `O=c1[nH]c2ccc(Cl)cc2o1`, the Potency entry is “inactive”.

`C/C=C(/C(=C/C)c1ccc(O)cc1)c1ccc(O)cc1`: the Potency entry was “inactive”. On to `CN1C[C@H](C(=O)N[C@]2(C)O[C@@]3(O)[C@@H]4CCCN4C(=O)[C@H](Cc4ccccc4)N3C2=O)C[C@@H]2c3cccc4[nH]cc(c34)C[C@H]21`, for which the Potency entry is “inactive”.

In the case of `CC1CC(C)C(=O)C1=O` (stereo not given), the Potency result was “inactive”.

`C=CCc1ccccc1OCC(O)CNC(C)C` (stereo not given): the Potency result was “inactive”. `c1ccc2sc(SN(C3CCCCC3)C3CCCCC3)nc2c1`: the Potency result was “inactive”.

Regarding `CCCCCCCCN`, the Potency entry was “inactive”. The result for `COc1ncnc(NS(=O)(=O)c2ccc(N)cc2)c1OC` reads “inactive”; that for `CC1(C)[C@H](C(=O)O)N2C(=O)C[C@H]2S1(=O)=O`, “inactive”; that for `O=c1cc(-c2ccccc2)oc2ccc3ccccc3c12`, 24.5 µM (active). Turning to `CC(=O)Nc1cc(S(=O)(=O)O)cc2cc(S(=O)(=O)O)c(N=Nc3ccccc3)c(O)c12`, the Potency result was “inactive”.

Values taken from PubChem BioAssay (Tox21).
